Test results: PubChem BioAssay AID651657 (Broad Institute, 2012)
Entries with a potency or affinity are not part of this list. The source made the active and inactive calls.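 How the source made its calls: active means signal falls, with fitted half-maximal concentration at most twice the top valid dose tested; inconclusive means flat curve with partial signal loss, or poor curve fit; inactive means the rest, including signal rising instead.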

Molecular target: DNA repair and recombination protein RAD54-like (Homo sapiens) (UniProt Q92698)
Test: inhibitors of human RAD54 branch migration, confirmation, biochemical, fluorescence, cherry-picked samples, dose series (AID 651657)
Conditions: FAM/BHQ fluorescence, 60 min; series mostly up to 50 µM; activity change, negative = inhibition: at the top concentration

Chain of DNA repair and recombination protein RAD54-like (Homo sapiens) (Q92698 whole entry, looked up): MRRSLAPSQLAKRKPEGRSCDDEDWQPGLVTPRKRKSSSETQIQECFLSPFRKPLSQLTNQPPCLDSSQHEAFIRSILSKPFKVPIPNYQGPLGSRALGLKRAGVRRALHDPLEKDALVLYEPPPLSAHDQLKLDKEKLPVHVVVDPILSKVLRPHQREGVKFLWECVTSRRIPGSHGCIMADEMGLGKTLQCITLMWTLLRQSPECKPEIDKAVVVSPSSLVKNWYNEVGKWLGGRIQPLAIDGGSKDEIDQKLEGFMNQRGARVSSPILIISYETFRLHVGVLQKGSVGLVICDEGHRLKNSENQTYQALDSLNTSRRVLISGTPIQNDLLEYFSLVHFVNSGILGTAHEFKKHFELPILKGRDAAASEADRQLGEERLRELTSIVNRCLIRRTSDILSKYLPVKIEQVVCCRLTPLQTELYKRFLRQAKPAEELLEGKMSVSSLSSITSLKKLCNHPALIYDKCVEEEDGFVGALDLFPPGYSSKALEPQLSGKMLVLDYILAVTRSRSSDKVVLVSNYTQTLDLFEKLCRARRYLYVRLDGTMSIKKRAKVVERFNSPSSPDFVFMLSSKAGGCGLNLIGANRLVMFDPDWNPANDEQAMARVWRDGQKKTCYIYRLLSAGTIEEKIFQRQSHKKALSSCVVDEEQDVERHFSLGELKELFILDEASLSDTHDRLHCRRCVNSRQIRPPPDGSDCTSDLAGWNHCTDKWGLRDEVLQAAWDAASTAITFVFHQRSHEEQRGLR

Activity change, negative = inhibition, inactive:
Cc1ccc(C)c(N2CCN(C(=S)Nc3ccc4nc(N5CCN(C)CC5)cc(C)c4c3)CC2)c1 -6.04%, CCOC(=O)c1[nH]c2cc3c(cc2c1CCCN1C(=O)c2ccccc2C1=O)OCCO3 7.51%, CCOC(=O)C1C(=O)NC(N2CCN(c3ccccc3)CC2)=NC1c1ccco1 (stereo not drawn) 0.305%, CN1CCN(CC(=O)Nc2nc(-c3c[nH]c4ccccc34)cs2)CC1 -12.8%, COc1ccccc1C1=NOC(Cn2c(NCCCO)nc3c2c(=O)n(C)c(=O)n3C)C1 (stereo not drawn) 1.27%, CCCC(c1nnnn1Cc1ccc(OC)cc1)N1CCN(c2ccccc2)CC1 (stereo not drawn) -0.873%, CN(C)CCCN(C(=O)CCOc1ccccc1)c1nc2ccc(F)cc2s1 5.8%, C(=C/c1nccc2c1[nH]c1ccccc12)/c1ccc2c(c1)OCO2 -0.636%, CC1CCCCC1NC(=O)C1Cc2ccccc2CN1S(C)(=O)=O (stereo not drawn) 0.68%, Cc1cccc2cc3c(N)c(C#N)sc3nc12 -4.31%, COC(=O)C1=C(C)Nc2nc3ccccc3n2C1c1ccccc1F (stereo not drawn) 7.88%, O=C(Nc1ccc2c(c1)OCO2)c1cc(-c2ccncc2)nc2ccccc12 -13.1%, COc1cc(NC(=O)c2cccnc2Sc2ccc(C)c(C)c2)cc(OC)c1OC -3.49%, Cc1ccc(S(=O)(=O)N2CCOCC2)c(C)c1NS(C)(=O)=O -2.78%, COc1ccccc1NC(=O)CNC(=O)c1ccccc1 5.4%, Cn1nc(-c2ccccc2)cc1NS(=O)(=O)c1ccc(C#N)cc1 0.704%, Cc1ccc(S(=O)(=O)NCCCNS(=O)(=O)c2ccccc2[N+](=O)[O-])cc1 6.57%, NCCN1CCN(CCN)CC1 1.51%, Cc1ccc(S(=O)(=O)CCSc2ccc(C(F)(F)F)cn2)cc1 4.28%, O=S(=O)(c1ccc(-c2nnc(SCc3ccccc3)o2)cc1)N1CCCC1 1.42%, Cc1ccnc(Nc2nc(-c3sc(C)nc3C)cs2)c1 -2.56%, COc1ccc(N2C(=O)CSC23CCCCC3)cc1 5.14%, Cc1nc2oc3c(=O)[nH]cnc3c2c2c1COC(C)(C)C2 -17.4%
